Source: PubChem BioAssay
Most compounds without a hit are left out; they make up all but 4.7% or so of the library.
tim10-1 inh = growth inhibitors of tim10-1 mutant yeast | S. cerevisiae tim10-1 ts strain growth, BacTiter-Glo, 24 h | inhibition, % at 20 µM | 2.2% of 330,000 active | AID 463190;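 active = inhibition of at least 40%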;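 note: mutant grown at 25 °C; 0% = DMSO wells with yeast and 100% = wells holding no yeast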
PfHsp90 yeast 2 = inhibits growth of yeast expressing Plasmodium falciparum Hsp90; inhibition, % at 9.4 µM; 0.32% of 310,000 active; S. cerevisiae expressing PfHsp90, BacTiter-Glo ATP, 48 h; yeast lacking PDR1 and PDR3 efflux regulators;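 active = every replicate shows inhibition above about 80%, whatever the replicate mean, limit read from the data; inconclusive = mean inhibition reaches the set limit but some replicate falls short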;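 note: 0% = DMSO neutral controls and 100% = 20 µM radicicol positive controls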
SKKanGAS inh = SKKanGAS growth inhibition; S. pyogenes SKKanGAS, kanamycin growth, BacTiter-Glo, 6 h; inhibition, % at 7.5 µM; 1.3% of 300,000 active; AID 1662;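 active = mean replicate score, as percent of positive control median, at least 50; inconclusive = mean below 50 but one replicate at or above 50; inactive = mean and every replicate below 50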;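 note: strain carries kanamycin resistance gene driven by streptokinase promoter and grows in 40 µg/ml kanamycin; loss of luminescence reflects streptokinase promoter inhibition or plain growth inhibition; 0% = median of DMSO wells and 100% = positive control at its reference dose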
tim23-1 inh = tim23-1 yeast growth inhibition. 1.3% of 330,000 active. S. cerevisiae tim23-1 growth, BacTiter-Glo luminescence, 24 h. AID 463212. inhibition, % at 20 µM;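 active = growth inhibition of the mutant yeast at or above 50%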;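 note: temperature-sensitive mutant grown at 25 °C; plate controls were DMSO-treated mutant yeast for no effect and medium wells lacking yeast for full effect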
EBI2 block = antagonists of human EBI2 receptor. P32249. EBI2 beta-arrestin recruitment, luminescence, 7a,25-OHC stimulated. inhibition, % at 5 µM. 0.81% of 360,000 active; in the data active = inhibition above about 38%;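 note: enzyme fragment complementation signal reports receptor beta-arrestin coupling in cells; 0% = agonist plus DMSO wells and 100% = wells without agonist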
Target sequence (P32249 whole entry, looked up, the tested form may be a part): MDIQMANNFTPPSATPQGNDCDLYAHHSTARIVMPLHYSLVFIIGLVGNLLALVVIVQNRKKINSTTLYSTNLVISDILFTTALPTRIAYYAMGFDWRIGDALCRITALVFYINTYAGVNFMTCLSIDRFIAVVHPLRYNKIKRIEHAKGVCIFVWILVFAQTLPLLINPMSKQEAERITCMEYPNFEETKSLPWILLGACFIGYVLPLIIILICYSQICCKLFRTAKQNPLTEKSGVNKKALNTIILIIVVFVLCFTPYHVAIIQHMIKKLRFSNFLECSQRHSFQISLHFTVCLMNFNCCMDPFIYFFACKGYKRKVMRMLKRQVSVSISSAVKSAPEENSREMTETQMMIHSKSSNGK
TIM10 inh = growth inhibitors of TIM10 yeast strain | inhibition, % at 10 µM | S. cerevisiae TIM10 strain growth, BacTiter-Glo luminescence, 24 h | 1.4% of 330,000 active | AID 463195;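 active = inhibition of 40% or more at the single tested concentration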;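 note: wild-type TIM10 isogenic control strain grown at permissive 25 °C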
tim10-1 conf = tim10-1 yeast growth inhibition, confirmed | shares compounds with tim10-1 inh | S. cerevisiae tim10-1 ts strain growth, BacTiter-Glo, 24 h | inhibition, % at 20 µM | 56% of 7,400 active | AID 463213;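 active = inhibition of yeast growth at or above a set limit in either of two repeat tests at 20 µM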;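 note: tim10-1 mutant grown at permissive 25 °C to find synthetic lethal compounds; 0% = DMSO yeast wells and 100% = medium wells without yeast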
TIM10 conf = TIM10 yeast growth inhibition, confirmed; shares compounds with TIM10 inh; S. cerevisiae tim10 strain growth, BacTiter-Glo luminescence, 24 h; inhibition, % at 10 µM; 63% of 4,600 active; AID 463215;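 active = inhibition of yeast growth at or above a set limit in either of two replicates at 10 µM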;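 note: this counterscreen used the strain with wild-type TIM10; 0% = yeast with DMSO and 100% = medium wells lacking yeast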
Starred values were filed as active, the others as inactive; ? = inconclusive; . = no result given.

SMILES | tim10-1 inh | PfHsp90 yeast 2 | SKKanGAS inh | tim23-1 inh | EBI2 block | TIM10 inh | tim10-1 conf | TIM10 conf
CC1(C(=O)NCc2ccccc2)CCC(=O)N1CC(F)(F)F (configuration not stated) | . | . | . | . | -7 | . | . | .
CCC1CSC(Nc2ccc(C(=O)/C=C/c3cccc(C)c3)cc2)=N1 (configuration not stated) | 57* | -14 | 40 | -3 | 30 | 62* | 44* | 62*
O=C(N/N=C/c1c(Cl)cccc1Cl)c1cccc(F)c1 | 13 | -18 | 0 | 13 | -5 | 2 | . | .
CCNC(=O)C1(C)CCN(C(=O)c2ccccc2C(F)(F)F)C1 (configuration not stated) | . | . | . | . | -8 | . | . | .
Cc1ccc(C(=O)O)cc1N1C(=O)c2cccc3c([N+](=O)[O-])ccc(c23)C1=O | 8 | -24 | 13 | 12 | 0 | 2 | . | .
CCCCCc1ccc(OCCCC[n+]2cccc(C)c2)c(CCCCC)c1 | 31 | -23 | -4 | 49 | 7 | -73 | . | .
O=C(/C=C/c1ccc(-c2ccccc2)o1)c1ccccc1 | 40 | -5 | -9 | 38 | 19 | 54* | 59* | 48*
CCOC(=O)c1cnc2c(ccc3ccccc32)c1NCCCN(C)C | 50* | -16 | -5 | 46 | 28 | 81* | 65* | 80*
Cc1ccnc(Nc2nc(-c3c(C)nc4sccn34)cs2)c1 | 44* | -12 | 5 | 11 | 7 | 45* | 13 | 32*
CC(C)CN1C(=O)/C(=C/c2cccs2)NC1=S | 43* | -10 | -1 | 50 | -9 | 48* | 17 | 40*
COc1ccc2c(c1)OC[C@H]1[C@H]2N2C(=O)c3ccccc3NC(=O)[C@@]2(C)[C@H]1c1ccccc1 | 16 | -7 | . | 34 | 4 | 22 | . | .
CC=Cc1cc(OC)c2c(c1)C(C)C(c1ccc(O)c(OC)c1)O2 (configuration not stated) | . | -3 | . | . | 0 | . | . | .
CC(C)(C)C(=O)N1CCN(c2ccc3c(c2)C2CC3CCN2C(=O)OCc2ccccc2)CC1 (configuration not stated) | . | . | . | . | 6 | . | . | .
N#C/C(=C\C=C\c1ccccc1[N+](=O)[O-])C(=O)NC1CCCCC1 | 55* | . | -1 | 30 | 8 | 43* | 47* | 53*
O=Nc1c2nc3ccccc3n(O)c-2c2ccccc12 | 84* | . | 22 | 40 | 0 | 75* | 83* | 71*
COc1ccc2nc(C)cc(SCC(=O)N/N=C/c3ccc(O)c(O)c3)c2c1 | -32 | 13 | 7 | -2 | -5 | 5 | . | .
Cc1cccc(NC(=O)c2cc([N+](=O)[O-])ccc2N2CCCCC2)n1 | 43* | -42 | 3 | 31 | 23 | 47* | 39* | 18
CCN(CC)Cc1cc2[nH]c3c4ccc(Cl)cc4ncc3c2cc1OC | 57* | -25 | -2 | 34 | 14 | 68* | 50* | 35*
Oc1ccc(Cl)cc1-c1cc(-c2cccc(Br)c2)n[nH]1 | 48* | -35 | 54* | 49 | 30 | 53* | 37* | 49*
Cc1ccc(Sc2nc(-c3ccccc3)nnc2C(F)(F)F)cc1 | 40* | 9 | 20 | 28 | 31 | 41* | 38* | 3
C/C(=N\NC(=S)NCc1ccccc1)c1ccc2c(c1)OCCO2 | 43* | 8 | -2 | 49 | 4 | 46* | 49* | 39*
COc1ccc(NC(=O)N2CCCc3ccccc32)c(OC)c1 | 23 | 9 | 12 | 29 | -1 | 10 | . | .
O=C(NCC1CCCO1)c1cc(-c2ccc(F)cc2)no1 (configuration not stated) | 12 | 8 | -4 | 19 | -3 | -6 | . | .
COc1ccc(CCNC(=S)NC(=O)c2cccc(Cl)c2)cc1OC | 48* | . | 5 | 35 | 14 | 40* | 30* | 41*
COc1ccccc1CNCC(O)(c1ccc(Cl)cc1)c1ccc(Cl)cc1 | 46* | . | 29 | 34 | 19 | 52* | 16 | 44*
O=C(COC(=O)/C=C/C(=O)OCC(=O)NC12CC3CC(CC(C3)C1)C2)NC12CC3CC(CC(C3)C1)C2 | 56* | -16 | -18 | 36 | 31 | 45* | 43* | 13
S=C(NCCSCc1ccc(Cl)c(Cl)c1)Nc1ccccc1 | 54* | -42 | 52* | 36 | 5 | 45* | 28 | -9
